Test results: PubChem BioAssay AID1159577 (Broad Institute, 2015)
Hit rate of the full screen: of about 1,300 compounds, about 240 (18%) were called active. Roughly 8% stayed inconclusive and do not appear here. A selection follows. Measured potencies and affinities stand elsewhere. Values without a mark were called inactive. How the calls were made is not given here.

test: HepG2 cell cytotoxicity, dose response, cytotoxicity control, cherry-picked samples (AID 1159577); conditions: HepG2 cytotoxicity counterscreen, plate reader; series mostly up to 19.5 µM; activity change, negative = cytotoxicity: at the top concentration;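 further: 0% = neutral control wells and -100% = positive control wells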

Structure (SMILES)	activity change, negative = cytotoxicity
COc1ccc2c3c([nH]c2c1)[C@H](CO)N(Cc1cc(F)ccc1F)CC31CCN(C(C)=O)CC1	-5.87%
CN1C[C@H]2[C@@H](c3ccccc31)[C@H](CO)N2Cc1ccccc1F	2.08%
COc1cccc(NC(=O)N2[C@@H](CO)[C@@H](c3ccccc3)[C@@H]2CNCC(C)C)c1	-22.2%
C[C@H](CO)N1C[C@H](C)[C@H](CN(C)C(=O)Nc2cc(F)ccc2F)Oc2cc(/C=C/c3ccccc3)ccc2S1(=O)=O	-14.4%
C[C@@H]1CN([C@H](C)CO)S(=O)(=O)c2ccc(-c3ccncc3)cc2O[C@H]1CN(C)Cc1ccc(Oc2ccccc2)cc1	6.58%
Cc1ccc(-c2ccc3c(c2)O[C@@H](CN(C)Cc2cccnc2)[C@@H](C)CN([C@@H](C)CO)S3(=O)=O)cc1	-31.1%
C[C@H](CO)N1C[C@H](C)[C@H](CN(C)C(=O)Nc2ccc(F)cc2)Oc2cc(/C=C/c3ccccc3)ccc2S1(=O)=O	-7.91%
CCS(=O)(=O)N1CCC2(CC1)CN(Cc1ccc3c(c1)OCO3)[C@H](CO)c1[nH]c3cc(OC)ccc3c12	12.4%
CCC(=O)N1[C@H](CO)[C@@H](c2ccccc2-c2cccc(C)c2)[C@@H]1C#N	-26.1% [at 21 µM]
COc1ccccc1CNC(=O)C[C@H]1C[C@@H]2c3cc(NC(=O)Nc4ccc(C(F)(F)F)cc4)ccc3O[C@@H]2[C@@H](CO)O1	-0.188%
CO[C@H]1CN(C)C(=O)c2cc(NC(=O)C3CC3)ccc2OC[C@H](C)N(Cc2cccc(F)c2)C[C@H]1C	1.64%
O=C(c1ccccc1)N1CC[C@@H]2[C@@H](CO)Nc3ccc(-c4ccc(F)cc4)cc3[C@@H]21	5.88% [at 21 µM]
COc1ccc(C#Cc2ccc3c(c2)O[C@@H](CN(C)C(=O)Nc2cccc(OC)c2)[C@@H](C)CN([C@@H](C)CO)S3(=O)=O)cc1	17.5%
Cc1ccccc1S(=O)(=O)N1[C@H](CO)[C@@H](c2ccc(C#CC3CCCCC3)cc2)[C@@H]1C#N	8.7%
COCC(=O)N1CC2(C1)CN(Cc1cc(F)ccc1F)[C@H](CO)c1[nH]c3cc(OC)ccc3c12	-3.42%
CO[C@@H]1CN(C)C(=O)c2ccc(NC(=O)c3nc4ccccc4s3)cc2OC[C@H](C)N(Cc2cccnc2)C[C@@H]1C	3.62%
CO[C@@H]1CN(C)C(=O)c2cc(NC(=O)c3nc4ccccc4s3)ccc2OC[C@@H](C)N(Cc2ccccc2)C[C@H]1C	5.97%
CO[C@@H]1CN(C)C(=O)c2ccc(NC(=O)c3nc4ccccc4s3)cc2OC[C@H](C)N(Cc2ccncc2)C[C@@H]1C	13.8%
CO[C@@H]1CN(C)C(=O)c2ccc(NC(=O)c3nc4ccccc4s3)cc2OC[C@@H](C)N(Cc2cccnc2)C[C@H]1C	-15.2%
CC(=O)N1CC[C@@H]2[C@@H](CO)Nc3ccc(C#Cc4ccccc4F)cc3[C@@H]21	12.8% [at 21 µM]
C/C=C/c1ccc([C@@H]2[C@@H](CO)N(CC3CCCC3)C23CN(S(=O)(=O)CC)C3)cc1	-6.49%
COc1ccccc1CN1C[C@@H](C)[C@H](OC)CN(C)C(=O)c2ccc(NC(=O)Nc3ccccc3OC)cc2OC[C@H]1C	-18.3%

Structure (SMILES)	activity change, negative = cytotoxicity
C[C@@H]1CN([C@H](C)CO)C(=O)c2cccc(NC(=O)CCCCCC(=O)Nc3ccccc3N)c2O[C@@H]1CN(C)S(=O)(=O)c1ccccc1	-16.8% [at 21 µM]
Cc1ccccc1S(=O)(=O)N1[C@H](C#N)[C@@H](c2ccc(C#CC3CC3)cc2)[C@@H]1CO	-1.66%
C[C@H](CO)N1C[C@H](C)[C@@H](CN(C)C(=O)c2ccc(F)cc2)Oc2ncc(/C=C/c3ccccc3)cc2C1=O	27.8%
C[C@@H]1CN([C@@H](C)CO)S(=O)(=O)c2ccc(C#CC3(O)CCCC3)cc2O[C@H]1CN(C)C(=O)c1ccccc1	23.2%
CN1c2ccc(-c3cccc(F)c3)cc2[C@@H]2[C@@H](CCN2C(=O)C2CC2)[C@@H]1CO	11.9%
N#C[C@H]1[C@@H](c2ccccc2-c2ccccc2F)[C@@H](CO)N1C(=O)C1CCOCC1	16%
CO[C@@H]1CN(C)C(=O)c2ccc(NC(=O)Nc3ccc(C(F)(F)F)cc3)cc2OC[C@@H](C)NC[C@@H]1C	-17.8% [at 21 µM]
CO[C@H]1CN(C)C(=O)c2ccc(NC(=O)Nc3ccc(C(F)(F)F)cc3)cc2OC[C@@H](C)NC[C@@H]1C	-22.1%
CO[C@H]1CN(C)C(=O)c2ccc(NC(=O)Nc3ccc(C(F)(F)F)cc3)cc2OC[C@H](C)NC[C@H]1C	-23.7%
CO[C@@H]1CN(C)C(=O)c2ccc(NC(=O)Nc3ccc(C(F)(F)F)cc3)cc2OC[C@H](C)NC[C@H]1C	-28.1%
Cc1ccc(-c2ccccc2[C@H]2[C@@H](C#N)N(C(=O)NC3CCCC3)[C@H]2CO)cc1	9.07% [at 21 µM]
COc1ccc(S(=O)(=O)N(C)C[C@@H]2Oc3cc(-c4ccccc4OC)ccc3S(=O)(=O)N([C@H](C)CO)C[C@H]2C)cc1	10.8%
CCCC(=O)Nc1ccc2c(c1)OC[C@H](C)N(Cc1ccc(-c3ccccn3)cc1)C[C@H](C)[C@H](OC)CN(C)C2=O	19.9%
CO[C@@H]1CN(C)C(=O)c2ccc(NC(=O)C3CC3)cc2OC[C@@H](C)N(Cc2cccc(F)c2)C[C@H]1C	-15.8%
CCC(=O)Nc1ccc2c(c1)C(=O)N(C)C[C@H](OC)[C@H](C)CN(Cc1cccc(F)c1)[C@@H](C)CO2	-7.08%
COc1ccc(CN(C)C[C@@H]2OCc3cn(nn3)CCCC(=O)N([C@H](C)CO)C[C@H]2C)cc1	9.36%
COc1ccccc1CN1C[C@@H](C)[C@H](OC)CN(C)C(=O)c2cc(NC(=O)Nc3ccccc3OC)ccc2OC[C@H]1C	-9.22% [at 21 µM]
C[C@@H]1CN([C@H](C)CO)S(=O)(=O)c2ccc(C#Cc3ccccc3F)cc2O[C@H]1CN(C)C(=O)c1ccc2c(c1)OCO2	11%
COc1cccc(C(=O)Nc2ccc3c(c2)C(=O)N(C)C[C@@H](OC)[C@H](C)CN(CCc2ccccc2)[C@H](C)CO3)c1	11%
C/C=C/c1ccc2c(c1)[C@H]1[C@H](CCN1C(=O)c1ccc(F)cc1)[C@H](CO)N2	3.75%
O=C(Nc1ccccc1F)N1C[C@@H]2[C@H](c3ccccc31)[C@H](CO)N2C(=O)C1CCOCC1	10.4%
COc1ccc2c3c([nH]c2c1)[C@@H](CO)N(Cc1cc(F)ccc1F)CC31CN(C(=O)C2CCC2)C1	-20.9%

Structure (SMILES)	activity change, negative = cytotoxicity
CN(C)C(=O)c1ccc(-c2cccc(-c3nc(C(=O)NC4CCCC4)cc4c3[C@H](CCO)N([S@@](=O)C(C)(C)C)C4)c2)cc1	-9.78% [at 21 µM]
CO[C@H]1CN(C)C(=O)c2ccc(NC(=O)c3cccc(Oc4ccccc4)c3)cc2OC[C@@H](C)NC[C@H]1C	-8.04%
CO[C@@H]1CN(C)C(=O)c2ccc(NC(=O)Nc3cccc(F)c3)cc2OC[C@H](C)NC[C@H]1C	-1.59%
COc1ccc(-c2ccc3c(c2)[C@H]2[C@H](CCN2Cc2ccncc2)[C@@H](CO)N3)cc1	2.93% [at 21 µM]
CN1C(=O)c2cc(NC(=O)c3cccc(F)c3)ccc2OC[C@H]2O[C@H](CC(=O)NCC3CCCCC3)CC[C@H]21	-15.7%
CC(C)NC(=O)Nc1ccc2c(c1)C(=O)N(C)[C@H]1CC[C@H](CC(=O)Nc3ccccc3)O[C@H]1CO2	11.6%
CC(C)(C)[S@@](=O)N1Cc2cc(C(=O)N[C@@H]3CCN(Cc4ccccc4)C3)nc(-c3cccc(-c4ccncc4)c3)c2[C@H]1CCO	18.4%
COc1cccc(-c2ccc3c(c2)[C@@H]2[C@@H](CCN2S(=O)(=O)c2cn(C)cn2)[C@@H](CO)N3)c1	2.19%
N#Cc1ccc(-c2ccc3c(c2)[C@H]2[C@H](CCN2C(=O)C2CCCC2)[C@H](CO)N3)cc1	-4.02%
O=C(C[C@H]1CC[C@@H]2[C@H](COC[C@H](O)CN2Cc2cc(F)ccc2F)O1)N[C@@H]1CCN(Cc2ccccc2)C1	2.15%
COc1ccc2c3c([nH]c2c1)[C@@H](CO)N(Cc1ccc(Cl)cc1)CC31CCN(Cc2nccs2)CC1	-16.6%
COc1ccc2c3c([nH]c2c1)[C@@H](CO)N(Cc1nccs1)CC31CCN(Cc2nccs2)CC1	-9.57%
COc1ccc2c3c([nH]c2c1)[C@H](CO)N(Cc1ccccc1)CC31CCN(CC2CC2)CC1	-13.9%
COc1ccc2c3c([nH]c2c1)[C@H](CO)N(Cc1ccc(F)cc1)CC31CCN(Cc2ccccn2)CC1	3.33%
COc1ccc2c3c([nH]c2c1)[C@H](CO)N(Cc1ccncc1)CC31CN(Cc2ccc(-c3ccccn3)cc2)C1	-10.6%
COc1cccc(CN2CC3(CCN(Cc4ccccn4)CC3)c3c([nH]c4cc(OC)ccc34)[C@@H]2CO)c1	-5.33%
C[C@@H]1CN([C@H](C)CO)C(=O)c2cc(NC(=O)CCC(F)(F)F)ccc2O[C@H]1CN(C)C(=O)NC1CCCCC1	8.28%
O=C(C1CCCC1)N1CC[C@@H]2[C@H](CO)Nc3ccc(Br)cc3[C@@H]21	-29.2% [at 21 µM]
COc1ccc2c3c([nH]c2c1)[C@H](CO)N(Cc1ccccc1Cl)CC31CN(C(C)=O)C1	-0.4%
CC(C)(C)[S@@](=O)N1Cc2cc(C(=O)NC3CCC3)nc(-c3cccc(Br)c3)c2[C@H]1CCO	-20.4%
C[C@@H]1CN([C@@H](C)CO)C(=O)c2cccc(NC(=O)Nc3cccc4ccccc34)c2O[C@H]1CN(C)C(=O)NC1CCCCC1	-0.959% [at 16 µM]
COc1ccc2c3c([nH]c2c1)[C@H](CO)N(Cc1ccccc1F)CC31CN(C(=O)C2CCC2)C1	15.1%
